PubChem BioAssay (Tox21)
Records with an inconclusive call do not appear. Active and inactive are the calls of the source. Unless noted, the call rests on the fitted dose curve; in most records, active means well fitted curve in the direction sought with a large enough effect in the repeat runs; inconclusive means weak or mixed curves; inactive means no such curve, though single readings can be large; an effect the other way counts as inactive or inconclusive.

Key:
[1] = qHTS assay for small molecule agonists of the p53 signaling pathway (AID 651631; calls by dose curve; further: nearly all actives have a fitted effect of over 15% in size; further: potency means the concentration at half of the fitted maximal effect)
In short: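 Quantitative high-throughput format: 4,000 p53RE-bla HCT-116 cells/well, 5 h pre-incubation, 16 h compound exposure at 37 °C, 2 h room-temperature substrate step, fluorescence intensity measured.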

[2] = qHTS assay for small molecules that induce genotoxicity in human embryonic kidney cells expressing luciferase-tagged ATAD5 (AID 651632); further: nearly all actives have a fitted effect of over 15% in size; further: potency means the concentration at half of the fitted maximal effect
In short: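 Reporter cells (HEK293T) express luciferase-tagged ATAD5, a protein that accumulates after DNA damage. Treat 16 hr at 37C/5% CO2, add Amplite, wait 30 min at RT, and read luminescence.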

[3] = qHTS assay for small molecule agonists of the p53 signaling pathway - cell viability (AID 651633; calls by dose curve;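 further: p53RE-bla HCT reporter cells with a stable beta-lactamase p53 reporter; series mostly up to about 83 µM; nearly all actives have a fitted effect of over 30% in size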)
In short: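 p53RE-bla cells were treated with compound for 16 hours at 37 C. Cytotoxicity was then measured as CellTiter-Glo luminescence after 30 min at room temperature.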

[4] = qHTS assay for small molecules that induce genotoxicity in human embryonic kidney cells expressing luciferase-tagged ATAD5 - cell viability (AID 651634; calls by dose curve; further: nearly all actives have a fitted effect of over 25% in size)
In short: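 Seeding of 2,000 HEK293T ATAD5-luciferase cells per well preceded pin-tool compound transfer. Plates sat 15.5 hr at 37C under 5% CO2, then fluorescence was read after 30 min with CellTiter-Fluor.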

[5] = qHTS assay for small molecule disruptors of the mitochondrial membrane potential - cell viability (AID 720634; calls by dose curve;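 further: human HepG2 liver cancer cells; series mostly up to about 83 µM; nearly all actives have a fitted effect of over 20% in size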)
In short: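 Measuring cytotoxicity alongside mitochondrial potential, the screen quantified ATP by luminescence in HepG2 cells after 1 hr compound incubation and a 30 min room-temperature CellTiter-Glo step.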

[6] = qHTS assay to test for compound auto fluorescence at 590 nm (red) in HepG2 cells (AID 720674)
In short: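 HepG2 cells, 2,000 per well in MEM with 10% FBS, attached overnight at 37 C, then got 23 nL compound or DMSO. After 1 hr at 37 C, 5% CO2, red fluorescence was read at 540/590 nm against Rose Bengal sodium as reference.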

[7] = qHTS assay to test for compound auto fluorescence at 535 nm (green) in HepG2 cells (AID 720675)
[8] = qHTS assay to test for compound auto fluorescence at 460 nm (blue) in HEK293 cells (AID 720678)
In short: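 Cells were seeded and left to adhere for 4-5 hr at 37C. Compounds were then pin-transferred. After an overnight incubation at 37C under 5% CO2, intrinsic fluorescence at 405/460 nm was measured and referenced to triamterene.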

[9] = qHTS assay to test for compound auto fluorescence at 590 nm (red) in HEK293 cells (AID 720679)
In short: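 Each well held 2,000 HEK293 cells in medium containing 10% dialyzed FBS. Following 4-5 hr attachment at 37C, 23 nL test compound or DMSO was added; plates sat overnight, and red fluorescence (540/590nm) was recorded.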

[10] = qHTS assay for small molecule disruptors of the mitochondrial membrane potential (AID 720635); further: potency means the concentration at half of the fitted maximal effect
In short: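 HepG2 cells exposed to compound 1 hr at 37C, then Mito-MPS dye 30 min. Ratio read of aggregate (540/590 nm) versus monomer (490/535 nm) fluorescence.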

Measured: Potency

CCSC(=O)N(CC)CC
not listed: [10]
inactive: all other assays above

COc1ccc(C)cc1
not listed: [10]
inactive: all other assays above

CSSc1ccoc1C
not listed: [10]
inactive: all other assays above

CC1=CC[C@@]23C[C@@H]1C(C)(C)[C@@H]2CC[C@H]3C
not listed: [10]
inactive: all other assays above

CNc1c2c(nn1C)CCCC2
not listed: [10]
inactive: all other assays above

CCC(CO)(CO)[N+](=O)[O-]
not listed: [10]
inactive: all other assays above

CCc1ccc(C)cc1
not listed: [10]
inactive: all other assays above

O=C(O)CCCc1c[nH]c2ccccc12
not listed: [10]
inactive: all other assays above

CC[C@H]1OC(=O)[C@H](C)[C@@H](O[C@H]2C[C@@](C)(OC)[C@@H](O)[C@H](C)O2)[C@H](C)[C@@H](O[C@@H]2O[C@H](C)C[C@H](N(C)C)[C@H]2O)[C@](C)(O)C[C@@H](C)CN(C)[C@H](C)[C@@H](O)[C@]1(C)O
not listed: [10]
inactive: all other assays above

CN(C)CC/C=C1\c2ccccc2Sc2ccc(Cl)cc21
active: [1] 15 µM
not listed: [3] | [10]
inactive: all other assays above

CCCCOC(=O)CCCCC(=O)OCCCC
not listed: [1]
inactive: all other assays above

O=[N+]([O-])C1(Br)COCOC1
active: [10] 48.6 µM
not listed: [4] | [5] | [9]
inactive: all other assays above

O=C1[C@@H]2[C@H]3CC[C@H](C3)[C@@H]2C(=O)N1CCCCN1CCN(c2ncccn2)CC1
not listed: [1] | [9]
inactive: all other assays above

CCC(CO)(CO)CO
not listed: [5] | [10]
inactive: all other assays above

CCCCCC
not listed: [2] | [7] | [10]
inactive: all other assays above

CCCCC[C@H](O)/C=C/[C@H]1[C@H](O)CC(=O)[C@@H]1C/C=C\CCCC(=O)O
not listed: [1]
inactive: all other assays above

O=C(Oc1ccccc1)c1ccc2ccccc2c1O
active: [2] 9.69 µM
not listed: [5] | [7] | [10]
inactive: all other assays above

CC(=O)OCC1=C(C(=O)O)N2C(=O)[C@@H](NC(=O)CSc3ccncc3)[C@H]2SC1
not listed: [1]
inactive: all other assays above

CSCC[C@H](NC(=O)[C@H](Cc1c[nH]c2ccccc12)NC(=O)CCNC(=O)OC(C)(C)C)C(=O)N[C@@H](CC(=O)O)C(=O)N[C@@H](Cc1ccccc1)C(N)=O
not listed: [1] | [9]
inactive: all other assays above
